High-throughput results (PubChem)
In the library only some 1.1% were active in any assay of this set; here they are far more common.
STK33 inh: STK33 kinase inhibitors, primary screen, biochemical, luminescence, ADP-Glo, MBP substrate | Serine/threonine-protein kinase 33 (Homo sapiens), Q9BYT3 | AID 2322, 2010 | hit rate 0.44% among 27,000 | inhibition, % at 12.5 µM; in the data active = inhibition above about 20%
ID4 SMM: binders of human ID4 protein, primary screen, biochemical, small molecule microarray, single point | hit rate 1.2% among 31,000 | Flag-ID4 binding, fluorescence F/B | DNA-binding protein inhibitor ID-4 (Homo sapiens), P47928 | AID 624137, 2012 | calls only; call rule not given here;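 note: a binder raises fluorescence above local background on the spot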
Target sequence (P47928 whole entry, looked up): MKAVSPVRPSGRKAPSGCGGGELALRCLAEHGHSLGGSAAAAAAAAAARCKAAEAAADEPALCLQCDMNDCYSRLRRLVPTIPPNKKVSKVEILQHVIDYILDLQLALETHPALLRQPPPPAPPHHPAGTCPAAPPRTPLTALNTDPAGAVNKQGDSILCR
An asterisk follows results filed as active; i = inactive; x = no result given; + = active, no number.

SMILES	STK33 inh	ID4 SMM
O=c1cc(-c2ccc(O)cc2)oc2cc(O)cc(O)c12	54*	x
C[C@@H]1CN([C@H](C)CO)C(=O)c2cccc(NC(=O)c3nc4ccccc4s3)c2O[C@H]1CN(C)C(=O)Nc1cccc2ccccc12	x	+
Cc1nnc(SCC(=O)Nc2ccccc2C(C)C)s1	0	i
COCC(C)NS(=O)(=O)c1ccc(NC(C)=O)cc1 (configuration not stated)	9	i
O=C(NCc1ccccn1)Nc1ccc(F)cc1F	-5	i
Cc1ccc(-c2nn(C)c(=O)c3ccccc23)cc1CNC(=O)CN1CCOCC1	-9	i
COc1cc(/C=C2\Oc3cc(O)ccc3C2=O)ccc1O	78*	x
C[C@@H]1CN([C@H](C)CO)C(=O)c2cc(C#CCN(C)C)cnc2O[C@H]1CN(C)C(=O)c1cccnc1	x	+
Cc1ccc(-c2nn(C)c(=O)c3ccccc23)cc1S(=O)(=O)N1CCN(CCO)CC1	-2	+
CC(=O)c1ccc(-n2c(CCC(=O)O)ccc2-c2ccc(F)cc2)cc1	4	i
CC(=O)N1CCN(c2ccc(OCC3CO[C@](Cn4ccnc4)(c4ccc(Cl)cc4Cl)O3)cc2)CC1 (some centres not stated)	5	x
COc1ccc(OC)c2c(=S)c3ccccc3[nH]c12	x	i
C[C@H]1CN([C@@H](C)CO)C(=O)c2cc(-c3ccc(C(=O)N(C)C)cc3)cnc2O[C@@H]1CN(C)C	x	i
O=C1CC(c2ccc(O)cc2)Oc2c1c(O)cc(O)c2C1C(=O)c2c(O)cc(O)cc2OC1c1ccc(O)c(O)c1 (configuration not stated)	-1	i
COc1cc2c(ccc3cc(OC)c(OC)c(O)c32)cc1O	30*	i
Cc1ccccc1NC(=O)COc1ccc(-c2nc3sc4c(c3c(=O)[nH]2)CCCC4)cc1	1	i
C[C@@H]1CN([C@H](C)CO)C(=O)c2cc(NS(=O)(=O)c3ccc(Cl)cc3)ccc2O[C@H]1CN(C)C(=O)Nc1ccc(C(F)(F)F)cc1	0	x
CCOc1ccccc1C(=O)Nc1ccc(S(=O)(=O)Nc2nc(C)cc(C)n2)cc1	2	i
O=C1NCC(=O)N2[C@@H]1C[C@@H](C(=O)NCc1ccc(F)cc1)[C@H]2c1cccc(OCCO)c1	-3	+
Cc1noc(C)c1NC(=O)N(C)C[C@H]1OCCCC[C@H](C)Oc2ccc(NS(=O)(=O)c3cccs3)cc2C(=O)N([C@@H](C)CO)C[C@@H]1C	x	i
COc1c(O)c(O)cc2ccc3cccc(O)c3c12	-6	x
Oc1cc(O)cc(/C=C/c2ccccc2)c1	-2	i
O=c1c(O)c(-c2ccc(O)cc2)oc2cc(O)cc(O)c12	33*	x
COc1ccc(S(=O)(=O)N2CCN(Cc3cccc(OCCO)c3)CC2)cc1	-2	x
COc1cc(NC(=S)NCCCO)c(OC)cc1Cl	-3	i
SMILES	STK33 inh	ID4 SMM
CCCN(C)C[C@H]1OCc2cn(nn2)CCCC(=O)N([C@H](C)CO)C[C@H]1C	x	+
COCCNC(=O)c1ccccc1NC(=O)c1ccccc1OC	0	i
CC(C)Nc1nc(SCC(=O)Nc2ccccc2)nc(N2CCOCC2)n1	-4	i
COc1ccc(S(=O)(=O)N2CCN(Cc3ccc(OCCO)cc3)CC2)cc1	-1	+
COc1ccc(NC(=O)c2ccc(OC(C)C(=O)O)cc2)cc1Cl (configuration not stated)	-1	+
Cc1occc1C(=O)Nc1sc2c(c1C(=O)NCc1cccnc1)CCCC2	4	+
O=C(O)c1cc(NC(=O)C2CCCO2)cc(NC(=O)C2CCCO2)c1 (configuration not stated)	0	+
CC(C)C#Cc1cnc2c(c1)C(=O)N([C@@H](C)CO)C[C@H](C)[C@@H](CN(C)C(=O)c1cccnc1)O2	x	i
C[C@H](CCC(=O)O)[C@H]1CC[C@H]2[C@@H]3C(=O)C[C@@H]4CC(=O)CC[C@]4(C)[C@H]3CC(=O)[C@]12C	-1	+
Cc1cc(O)c(C=O)c2c1C(=O)Oc1c(C)c(O)c3c(c1O2)C(O)OC3=O (configuration not stated)	59*	x
C[C@@H]1CN([C@H](C)CO)C(=O)c2cc(-c3cccc(C(=O)N(C)C)c3)cnc2O[C@H]1CN(C)C	x	+
CCCN(C)C[C@H]1Oc2ncc(-c3cccc(C(=O)N(C)C)c3)cc2C(=O)N([C@H](C)CO)C[C@H]1C	x	i
O=S(=O)(c1ccccc1)N1N=C(c2ccccc2)CC1c1ccco1 (configuration not stated)	1	i
CNC[C@@H]1Oc2ccc(NS(=O)(=O)c3cccs3)cc2CC(=O)N([C@H](C)CO)C[C@@H]1C	-2	i
O=C(CC1CC1)Nc1ccc2c(c1)[C@@H]1C[C@H](CC(=O)NC3CCCC3)O[C@H](CO)[C@@H]1O2	x	+
O=C1N[C@@H](Cc2ccccc2)C(=O)N2[C@@H]1C[C@@H](C(=O)NCc1ccc(F)cc1)[C@H]2c1cccc(OCCO)c1	-1	x
CC(=O)NCCCN(CCCCN(CCCNC(=O)/C=C/c1ccc(O)cc1)C(C)=O)C(=O)/C=C/c1ccc(O)cc1	40*	i
Cc1cc(C)c2c(=O)[nH]c(SCC(=O)c3ccccc3)nc2n1	-1	i
Cn1c(=O)c2c(nc(NCCN)n2C)n(C)c1=O	2	i
COCC(=O)N1[C@H](CO)[C@H](c2ccc(C3=CCCCC3)cc2)[C@@H]1C#N	x	i
O=C(NCc1ccc(F)cc1)[C@H]1C[C@H]2C(=O)NCC(=O)N2[C@H]1c1cccc(OCCO)c1	-6	i
C[C@H]1CN([C@@H](C)CO)C(=O)c2cc(C#Cc3ccccn3)cnc2O[C@H]1CN(C)Cc1ccccc1	x	i
Cc1cc(C)c2c(=O)[nH]c(SCC(=O)N3CCOCC3)nc2n1	-2	+
COCCOC(=O)N1C(=O)[C@@]2(c3ccccc31)[C@H](c1ccccc1OCCO)N1[C@H](c3ccccc3)[C@H](c3ccccc3)OC(=O)[C@H]1[C@@H]2C(N)=O	8	+
C[C@@H]1CN([C@@H](C)CO)C(=O)c2cc(C#CC3(O)CCCC3)cnc2O[C@@H]1CN(C)CC1CC1	x	i
SMILES	STK33 inh	ID4 SMM
C[C@@H]1CN([C@H](C)CO)C(=O)c2cc(NC(=O)CCCN(C)C)ccc2O[C@H]1CN(C)Cc1ccc(Oc2ccccc2)cc1	-1	x
CCNC(=O)C[C@@H]1C=C[C@H](NC(=O)C2CC2)[C@@H](CO)O1	x	i
COC(=O)c1c(NC(=S)NCc2ccc(S(N)(=O)=O)cc2)sc2c1CCC(C)C2 (configuration not stated)	3	i
Cc1ccc(S(=O)(=O)N2CCN(Cc3cccc(OCCO)c3)CC2)cc1	-3	+
O=C(Nc1cccc(O)c1)c1cc(S(=O)(=O)N2CCOCC2)ccc1Cl	-4	i
O=C(C[C@@H]1CC[C@@H](NS(=O)(=O)c2ccccc2)[C@H](CO)O1)NCCN1CCCCC1	x	i
CNC[C@@H]1Oc2ccc(NS(=O)(=O)c3ccccc3)cc2CC(=O)N([C@@H](C)CO)C[C@H]1C	x	+
CC(=O)Nc1ccc(-n2c(CCC(=O)O)ccc2-c2ccc(C)cc2)cc1	3	+
O=C(Nc1sc2c(c1C(=O)NCc1cccnc1)CCCC2)c1ccc(Cl)cc1	2	i
CCc1c(C)sc(NC(=O)c2cc(-c3ccccn3)nc3c(C)cccc23)c1C(=O)N1CCCCC1	3	i
